The text below walks through data of PubChem BioAssay AID602233 (National Center for Advancing Translational Sciences (NCATS), 2012).

Among all 380,000 compounds or so, about 170 (0.045%) were called active. Calls follow the shape of the dose curve; as a rule, active = well fitted inhibition curve with a large enough effect; inconclusive = small, poorly fitted or top-dose-only effect; inactive = no such curve, though single readings can be large or run the other way. Shown is part of a subset that was picked to be rich in actives. A call without a number means that no potency is given here.
Potency is read from the fitted curve at half-maximal effect.

The target in the assay is Phosphoglycerate kinase, glycosomal (Trypanosoma brucei brucei) (UniProt P07378). The assay can be described thus: qHTS Assay to Find Inhibitors of Phosphoglycerate Kinase. Also: nearly all actives have a fitted effect of over 60% in size. The conditions noted are these: PGK/GAPDH coupled, Kinase-Glo luminescence, 60 min; series mostly up to 57.5 µM. From the text: Several species of the Trypanosomatidae family of parasitic protozoans cause a spectrum of diseases throughout the tropical and subtropical world. Sleeping sickness, caused by two subspecies of Trypanosoma brucei, is endemic to areas of sub-Saharan Africa, while Chagas disease, a manifestation of Trypanosoma cruzi infection, is prevalent throughout Central and South America. In addition, many species of Leishmania are responsible for a range of cutaneous and visceral diseases, causing ulcers, destructive lesions and kalaazar, a lethal infection of the viscera. Collectively, these organisms infect 30 million people worldwide (~500 million live in endemic areas), and account for ~130,000 deaths annually. Given their debilitating and prevalent nature, trypanosomatid parasites impose a heavy medical, economic and social burden on entire populations, primarily in the developing world. The problem is further exacerbated by the fact that existing treatments have progressed little in the past 50 years, and current drugs show high toxicity and poor efficacy. […] Blood-stream stages of T. brucei are entirely dependent on glycolysis as a source of ATP, and the tricarboxylic acid cycle and oxidative phosphorylation are both repressed. Glycolysis in axenically cultured T. cruzi, representing the intracellular pathogenic stage, is also essential for these parasites. […] Previous studies have shown that the glycolytic enzyme, phosphoglycerate kinase (PGK), is a viable target for drugs to kill these parasites. […] NIH Molecular Libraries Probe Production Network [MLPCN] NIH Chemical Genomics Center [NCGC] MLPCN Grant: R03 MH093212 PI Name: Malcolm Walkinshaw, University of Edinburgh
Sequence of Phosphoglycerate kinase, glycosomal (Trypanosoma brucei brucei) (P07378 whole entry, looked up): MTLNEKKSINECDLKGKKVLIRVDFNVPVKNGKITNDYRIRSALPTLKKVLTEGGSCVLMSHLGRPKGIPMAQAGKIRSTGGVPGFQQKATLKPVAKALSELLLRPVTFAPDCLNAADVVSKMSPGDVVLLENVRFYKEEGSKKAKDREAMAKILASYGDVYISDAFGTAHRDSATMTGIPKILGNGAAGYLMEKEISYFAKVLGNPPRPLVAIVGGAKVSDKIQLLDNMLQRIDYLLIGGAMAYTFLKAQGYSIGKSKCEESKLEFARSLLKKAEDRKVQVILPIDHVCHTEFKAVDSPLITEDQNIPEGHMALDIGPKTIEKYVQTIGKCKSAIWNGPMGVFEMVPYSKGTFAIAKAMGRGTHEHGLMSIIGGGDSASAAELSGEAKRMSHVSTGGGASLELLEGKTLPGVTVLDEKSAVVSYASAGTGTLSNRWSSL
3ul of substrate/PGK buffer (columns 1,2,5-48) are dispensed into Greiner white solid bottom 1536-well assay plates; columns 3-4 receive only TEA buffer as 0x PGK controls. Compounds are then transferred via Kalypsys pin tool equipped with 1536-pin array (10nl slotted pins, V&P Scientific, San Diego, CA). Following addition of compound, 1ul of GAPDH (100nM final concentration, all columns) is added to initiate the reaction (this upstream coupling enzyme is necessary for in-well production of PGK substrate, 1,3-bisphosphoglycerate (1,3-BPG), which is unstable and not commercially available). The plates are then incubated at room temperature for 60 minutes. Kinase-Glo Plus reagent is added (2ul) and plates incubated for 10 minutes, before being transferred to a ViewLux high-throughput CCD imager (PerkinElmer) wherein single end-point measurements of luminescence are acquired using a clear filter. All reagents are diluted in an assay buffer consisting of 100mM TEA (pH 7.6), 5mM MgCl2 and 0.01% Tween-20.
As for `COc1ccccc1C1C(C(=O)N2CCCCC2)=C(C)Nc2nc3ccccc3n21` (stereo not given), the Potency entry is “inactive”. As for `Cc1nn(C(=O)c2c(F)cccc2F)c(C)c1S(=O)(=O)N1CCOCC1`, the entry is “inactive”; as for `NS(=O)(=O)c1ccc(NC(=O)C(=O)Nc2ccc3nc4n(c(=O)c3c2)CCCCC4)cc1`, “inactive”. As for `CC(C)c1ccc(NC(=O)CN(C)S(=O)(=O)c2ccc3c(c2)c(=O)n(C)c(=O)n3C)cc1`, the entry is “inactive”; as for `CCc1cccc(-n2nnc(-c3nsc(NC(=O)c4ccc(C)cc4)n3)c2C)c1`, “inactive”. As to `CSc1ccc(NC(=O)Cn2nnnc2-c2ccccc2F)cc1`, the Potency result was “inactive”. To `COC(=O)c1c(NC(=O)C(C)Oc2ccc(Cl)c(C)c2)sc(C)c1C` (stereo not given) belongs “inactive”; to `Cc1nc2ccccn2c(=O)c1NC(=O)c1c(F)cccc1F`, “inactive”; to `COc1cccc(C(=O)Nc2ccc(-c3cc(C(F)(F)F)nn3-c3ccccc3)cc2)c1`, “inactive”. In the case of `Cc1ccc(CCNC(=O)c2nnc(Cc3cccc(F)c3)o2)cc1`, the Potency result is “inactive”.

For the compound `COc1ccc(CCNC(=O)c2cn(C)c3ccc(S(=O)(=O)N(C)C4CCCCC4)cc3c2=O)cc1OC`, the Potency result was “inactive”. As for `Cc1ccc(N(CC(=O)NCC(C)c2ccccc2)S(=O)(=O)N(C)C)cc1` (stereo not given), the Potency entry was “inactive”. In the case of `CCCN1CCN(CCCNC(=O)c2cnn(-c3ccc(C)cc3)c2-n2cccc2)CC1`, the Potency result was “inactive”.

With `CCOc1ccc(C2CC(=O)c3c([nH]c(C(=O)OCc4ccccc4)c3C)C2)cc1` (stereo not given), the Potency entry is “inactive”. Regarding `C=C(C)C(=O)Nc1cccc(C2=NOC3(C2)C[C@H](C(N)=O)N(C(=O)C(c2ccccc2)c2ccccc2)C3)c1` (stereo not given in full), the Potency was 7.94 µM (active). `CCc1ccccc1NC(=O)c1cnn(-c2ccc(F)cc2)c1C1CCNCC1`: the Potency result was “inactive”. Turning to `O=C(CC(c1cccs1)N1Cc2ccccc2C1=O)Nc1ccc(F)c(F)c1` (stereo not given), the Potency entry was “inactive”. As to `CCN(Cc1ccccc1)C(=O)c1cn(-c2cccc(OC)c2)c(=O)c2ccccc12`, the Potency entry was “inactive”. On to `CC(C)(C)OC(=O)N1CCC(c2c(C(=O)Nc3ccc4c(c3)OCO4)cnn2-c2ccccc2)CC1`, for which the Potency result was “inactive”. On to `CCc1ccc(NC(=O)CCCc2nnc3n(CCCOC)c(=O)c4sccc4n23)cc1`, for which the Potency result is “inactive”. On to `Cc1c(C)n(Cc2ccc(Cl)cc2)c2ccc(C(=O)NCCc3ccc(S(N)(=O)=O)cc3)cc12`, for which the Potency entry is “inactive”. To `CC(=O)c1ccc(NC(=O)c2nc(-c3ccc(C)cc3)n3c2CCCCC3)cc1` belongs “inactive”; to `COc1ccc(N2CCN(C(=O)c3c(C)oc4nc(C)nc(N5CCCC5)c34)CC2)cc1`, “inactive”; to `NC(=O)[C@H]1CC2(CC(c3cccc(NC(=O)[C@H]4CCC(=O)N4)c3)=NO2)CN1C(=O)c1ccccc1C(=O)c1ccccc1` (stereo not given in full), “inactive”. With `Cc1oc2ccc(O)c(CN3CCC(C)CC3)c2c1C(=O)Nc1ccccc1`, the Potency result was “inactive”. Regarding `Nc1ccc2nc3c(=O)[nH]c(=S)[nH]c3nc2c1`, the Potency is 2.51 µM (active). As to `Cc1cc(C)cc(NC(=O)CSc2oc(-c3ccccc3)nc2S(=O)(=O)c2ccc(Cl)cc2)c1`, the Potency result is “inactive”.

Turning to `CCc1cccc(NC(=O)CN(c2ccc(C)c(C)c2)S(=O)(=O)c2ccsc2C(=O)OC)c1`, the Potency entry is “inactive”. Take `CCN(CC)S(=O)(=O)c1nnc(NC(=O)COc2ccccc2Cl)s1`: the Potency result was “inactive”.

Turning to `O=C(CC1N=C2c3ccccc3N=C(SCc3cccc(Cl)c3)N2C1=O)NCc1ccc2c(c1)OCO2` (stereo not given), the Potency entry was “inactive”. `O=C(NCc1cccnc1)C(=O)NCC(c1cccnc1)N1CCN(c2ccccc2)CC1` (stereo not given): the Potency result is “inactive”. In the case of `O=C(NCc1ccc(Cl)cc1)c1ccc2c(c1)nnn2C1CCCC1`, the Potency entry was “inactive”. With `O=C(Nc1nnc(C2CC(=O)N(c3ccc(Cl)cc3)C2)s1)c1ccco1` (stereo not given), the Potency entry is “inactive”. With `CCOc1ccc(CCNC(=O)c2c(C)oc3ncn(C)c(=O)c23)cc1`, the Potency result was “inactive”. Regarding `Cn1c(=O)c2c(SCC(=O)N3CCc4ccccc43)nc(-c3ccc(Cl)cc3)nc2n(C)c1=O`, the Potency result is “inactive”.

For the compound `COc1cccc(N2CCN(S(=O)(=O)c3cc(Br)cc4c3N(C(=O)C3CC3)CC4)CC2)c1`, the Potency entry is “inactive”.

With `CCCS(=O)(=O)c1ncc(Cl)c(C(=O)Nc2scc(-c3ccccc3)c2C(=O)OCC)n1`, the Potency result was “inactive”. As for `CCCCCn1c(CCCNC(=O)c2ccccc2OC)nc2ccccc21`, the Potency result was “inactive”. `COc1ccc(SCc2cc(=O)c3ccc(C)c(C)c3[nH]2)cc1`: the Potency entry was “inactive”. On to `COc1cccc(NC(=O)N(Cc2cn(C)c3ccccc23)C2CCCCCC2)c1`, for which the Potency entry is “inactive”. For `CN(Cc1ccccc1)c1ncnc2onc(-c3ccc(F)cc3)c12`, the Potency entry is “inactive”. Take `O=C(CC1C(=O)N(c2ccccc2)C(=O)N1CCc1cccs1)Nc1ccc(F)cc1` (stereo not given): the Potency result was “inactive”. For `COc1ccc2c(c1)C=C(C(=O)NCc1cc(Br)ccc1OC)CO2`, the Potency result is “inactive”. For the compound `CCOc1ccc(OCC)c(NC(=O)CN(c2ccc(C)cc2)S(=O)(=O)c2c(C)n[nH]c2C)c1`, the Potency entry was “inactive”. With `CCOC(=O)C(Cc1ccccc1)NC(=O)CCc1c(C)nc2c(c(C)nn2-c2ccc(C)c(C)c2)c1C` (stereo not given), the Potency entry is “inactive”. On to `Cc1cccc(N2CCN(c3c(CN4CCCC4)c(=O)oc4ccccc34)CC2)c1C`, for which the Potency entry is “inactive”.

For `COc1cc(NS(=O)(=O)c2ccc3c(c2)OCC(C(=O)N2CCCC2)O3)cc(OC)c1` (stereo not given), the Potency entry is “inactive”. Consider `CCOC(=O)c1oc2ccc(S(=O)(=O)n3nc(-c4ccccc4OC)cc3N)cc2c1C`, for which the Potency result is “inactive”. Turning to `COc1cc(C(CC(=O)NCCC(C)C)N2Cc3ccccc3C2=O)cc(OC)c1OC` (stereo not given), the Potency entry was “inactive”. Turning to `O=C(NCc1ccc(F)cc1)c1ccc(Cn2c(SCc3ccc(F)cc3)nc3cccnc32)cc1`, the Potency entry is “inactive”. Regarding `O=C(COc1ccc(Cl)cc1)Nc1ccc(-c2nc3cc(Cl)ccc3o2)c(O)c1`, the Potency entry is “inactive”. On to `CC1=C(c2ccc(Cl)cc2)S(=O)(=O)N=C1N1CCN(c2cc(C)ccc2C)CC1`, for which the Potency result is “inactive”. In the case of `Cc1ccc(-c2onc(C)c2C)cc1S(=O)(=O)Nc1ccccn1`, the Potency result was “inactive”. With `Cc1ccc(NC(=O)c2cn3c4c(ccc(Cl)c4c2=O)OC(C)C3)cc1C` (stereo not given), the Potency entry was “inactive”. For `COc1ccc(C(=O)N2CCC(c3nc4ccccc4o3)CC2)cc1`, the Potency result is “inactive”. As to `Cc1cccc(NC(=O)CSc2ncc(-c3ccccc3)[nH]2)c1C`, the Potency result was “inactive”. Turning to `Cc1ccc(NC(=O)c2oc3ccc(S(=O)(=O)N4CCCCC4)cc3c2C)cc1Cl`, the Potency entry is “inactive”. In the case of `CCn1c2ccccc2c2nnc(SCC(=O)O)nc21`, the Potency result is “inactive”.

As for `CC(C)Oc1ccc(CNC(=O)C2CCN(c3nc4ccccc4n(C)c3=O)CC2)cc1`, the Potency entry is “inactive”.

On to `CCOC(=O)C1CCCN(CC(=O)Nc2cc(C)c3c(=O)oc4ccccc4c3n2)C1` (stereo not given), for which the Potency entry is “inactive”.
